Measured values taken from PubChem BioAssay AID1159580 (chemical genetic matrix, 2015).
Out of some 5,500 compounds screened, about 2,000 (36%) were called active. About 18% were inconclusive and are not listed. Rule as the data show it: active = normalized growth mostly below about 0.91 (no sharp cut-off); inconclusive = no clear call, values can overlap the other calls; inactive = mostly above about 0.92. This is one part of the list.

Test: chemical genetic growth profiling, strain panel (AID 1159580);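 also: tested at 20 µM; growth read once vehicle control cultures reached saturation at 30 °C; 1 = growth at the plate median or of vehicle wells; lower values mean less growth of the strain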
Conditions: growth OD

Measured: normalized growth

CC(C)[C@]12O[C@H]1[C@@H]1O[C@@]13[C@@]1(C)CCC4=C(COC4=O)[C@@H]1C[C@@H]1O[C@@]13C2=O
inactive: S. cerevisiae deletion strains, locus YAL013W, strain DEP1, hits give low values 1.01 | S. cerevisiae deletion strains, locus YBR021W, strain FUR4, hits give low values 0.991 | S. cerevisiae deletion strains, locus YBR229C, strain ROT2, hits give low values 1.01 | S. cerevisiae deletion strains, locus YCL029C, strain bik1, hits give low values 0.998 | S. cerevisiae deletion strains, locus YDL035C, strain GPR1, hits give low values 1.01 | S. cerevisiae deletion strains, locus YDL074C, strain BRE1, hits give low values 1.03 | S. cerevisiae deletion strains, locus YDL101C, strain DUN1, hits give low values 1.02 | S. cerevisiae deletion strains, locus YDL134C, strain PPH21, hits give low values 1.01 | S. cerevisiae deletion strains, locus YDL185W, strain tfp1, hits give low values 1 | S. cerevisiae deletion strains, locus YDL192W, strain arf1, hits give low values 0.994 | S. cerevisiae deletion strains, locus YDR101C, strain arx1, hits give low values 0.977 | S. cerevisiae deletion strains, locus YDR150W, strain NUM1, hits give low values 1.02 | S. cerevisiae deletion strains, locus YDR162C, strain NBP2, hits give low values 1.02 | S. cerevisiae deletion strains, locus YDR318W, strain mcm21, hits give low values 0.979 | S. cerevisiae deletion strains, locus YDR388W, hits give low values 0.996 | S. cerevisiae deletion strains, locus YDR502C, strain sam2, hits give low values 1.01 | S. cerevisiae deletion strains, locus YEL061C, strain CIN8, hits give low values 1.01 | S. cerevisiae deletion strains, locus YER110C, hits give low values 0.987 | S. cerevisiae deletion strains, locus YER155C, strain BEM2, hits give low values 1.02 | S. cerevisiae deletion strains, locus YER167W, strain BCK2, hits give low values 1.01 | S. cerevisiae deletion strains, locus YGL078C, strain dbp3, hits give low values 1.01 | S. cerevisiae deletion strains, locus YGL086W, strain mad1, hits give low values 0.988 | S. cerevisiae deletion strains, locus YGL248W, strain PDE1, hits give low values 1.01 | S. cerevisiae deletion strains, locus YGR078C, strain PAC10, hits give low values 1.02 | S. cerevisiae deletion strains, locus YGR135W, strain pre9, hits give low values 0.995 | S. cerevisiae deletion strains, locus YGR229C, strain SMI1, hits give low values 1.01 | S. cerevisiae deletion strains, locus YGR252W, strain gcn5, hits give low values 0.922 | S. cerevisiae deletion strains, locus YHR030C, strain SLT2, hits give low values 1.01 | S. cerevisiae deletion strains, locus YHR079C, strain IRE1 (second series), hits give low values 0.992 | S. cerevisiae deletion strains, locus YHR094C, strain hxt1, hits give low values 0.991 | S. cerevisiae deletion strains, locus YHR129C, strain ARP1, hits give low values 1.01 | S. cerevisiae deletion strains, locus YHR200W, strain rpn10, hits give low values 0.997 | S. cerevisiae deletion strains, locus YIL066C, strain RNR3, hits give low values 1 | S. cerevisiae deletion strains, locus YIL073C, strain SPO22, hits give low values 0.958 | S. cerevisiae deletion strains, locus YIL125W, strain kgd1, hits give low values 1.01 | S. cerevisiae deletion strains, locus YIR030C, strain dcg1, hits give low values 0.998 | S. cerevisiae deletion strains, locus YJL095W, strain BCK1, hits give low values 1 | S. cerevisiae deletion strains, locus YJL134W, strain LCB3, hits give low values 1.01 | S. cerevisiae deletion strains, locus YJL168C, strain set2, hits give low values 0.993 | S. cerevisiae deletion strains, locus YJL187C, strain SWE1 (second series), hits give low values 1.02 | S. cerevisiae deletion strains, locus YJR043C, strain POL32, hits give low values 0.987 | S. cerevisiae deletion strains, locus YJR075W, strain HOC1, hits give low values 1.02 | S. cerevisiae deletion strains, locus YKL009W, strain mrt4, hits give low values 0.994 | S. cerevisiae deletion strains, locus YKL068W, hits give low values 0.994 | S. cerevisiae deletion strains, locus YKL085W, strain MDH1 (second series), hits give low values 0.997 | S. cerevisiae deletion strains, locus YKL085W, strain MDH1, hits give low values 0.997 | S. cerevisiae deletion strains, locus YKL190W, strain CNB1, hits give low values 1.01 | S. cerevisiae deletion strains, locus YKR001C, strain vps1, hits give low values 0.997 | S. cerevisiae deletion strains, locus YLR039C, strain RIC1, hits give low values 1.01 | S. cerevisiae deletion strains, locus YLR058C, strain SHM2, hits give low values 1.01 | S. cerevisiae deletion strains, locus YLR102C, strain apc9, hits give low values 1 | S. cerevisiae deletion strains, locus YLR262C, strain YPT6, hits give low values 0.979 | S. cerevisiae deletion strains, locus YLR268W, strain sec22, hits give low values 0.984 | S. cerevisiae deletion strains, locus YLR330W, strain CHS5, hits give low values 1.01 | S. cerevisiae deletion strains, locus YLR342W, strain FKS1 (second series), hits give low values 0.978 | S. cerevisiae deletion strains, locus YLR371W, strain rom2, hits give low values 1 | S. cerevisiae deletion strains, locus YLR418C, strain cdc73, hits give low values 0.995 | S. cerevisiae deletion strains, locus YML016C, strain PPZ1, hits give low values 1.01 | S. cerevisiae deletion strains, locus YML032C, strain rad52, hits give low values 0.972 | S. cerevisiae deletion strains, locus YML124C, strain tub3, hits give low values 0.996 | S. cerevisiae deletion strains, locus YMR078C, strain ctf18, hits give low values 0.989 | S. cerevisiae deletion strains, locus YMR223W, strain ubp8, hits give low values 0.976 | S. cerevisiae deletion strains, locus YMR263W, strain SAP30, hits give low values 1.03 | S. cerevisiae deletion strains, locus YMR307W, strain GAS1, hits give low values 1.04 | S. cerevisiae deletion strains, locus YNL067W, strain RPL9B, hits give low values 1.02 | S. cerevisiae deletion strains, locus YNL128W, strain TEP1, hits give low values 1.03 | S. cerevisiae deletion strains, locus YNL153C, strain GIM3, hits give low values 1.03 | S. cerevisiae deletion strains, locus YNL233W, strain BNI4, hits give low values 1.04 | S. cerevisiae deletion strains, locus YNL250W, strain rad50, hits give low values 0.992 | S. cerevisiae deletion strains, locus YNL271C, strain bni1, hits give low values 0.998 | S. cerevisiae deletion strains, locus YNL298W, strain CLA4, hits give low values 1.01 | S. cerevisiae deletion strains, locus YNL307C, strain MCK1, hits give low values 0.983 | S. cerevisiae deletion strains, locus YNL322C, strain KRE1, hits give low values 1.01 | S. cerevisiae deletion strains, locus YNR052C, strain pop2, hits give low values 0.978 | S. cerevisiae deletion strains, locus YOL006C, strain TOP1, hits give low values 1.01 | S. cerevisiae deletion strains, locus YOL012C, strain htz1 0.999 | S. cerevisiae deletion strains, locus YOL147C, strain pex11, hits give low values 0.996 | S. cerevisiae deletion strains, locus YOR061W, strain CKA2, hits give low values 1.01 | S. cerevisiae deletion strains, locus YOR069W, strain VPS5, hits give low values 1.01 | S. cerevisiae deletion strains, locus YOR136W, strain idh2, hits give low values 0.99 | S. cerevisiae deletion strains, locus YOR144C, strain elg1, hits give low values 0.997 | S. cerevisiae deletion strains, locus YOR184W, strain ser1, hits give low values 0.966 | S. cerevisiae deletion strains, locus YOR316C, strain cot1, hits give low values 0.997 | S. cerevisiae deletion strains, locus YPL055C, strain LGE1, hits give low values 1.06 | S. cerevisiae deletion strains, locus YPL241C, strain CIN2, hits give low values 1.01 | S. cerevisiae deletion strains, locus YPR119W, strain clb2, hits give low values 0.999 | S. cerevisiae deletion strains, locus YPR141C, strain kar3, hits give low values 0.987 | S. cerevisiae deletion strains, locus YPR163C, strain tif3, hits give low values 1 | S. cerevisiae deletion strains, locus YPR167C, strain met16, hits give low values 0.99 | S. cerevisiae deletion strains, strain wtn01, hits give low values 1.02 | S. cerevisiae strains, strain wild type, hits give low values 1.01
